# High-throughput results as filed in PubChem BioAssay.
# Sm TGR inh: inhibitors of Schistosoma mansoni thioredoxin glutathione reductase; Q962Y6; purified TGR, DTNB reduction, TNB absorbance 405 nm; Potency, µM (titrated, usually from 114 µM), for inactives: top-dose activity change, negative = inhibition, hits mostly inhibitors; 360,000 compounds, 3% hits; AID 485364; further: nearly all actives have a fitted effect of over 60% in size
#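 First, TGR (20 nM dispensed) and NADPH were mixed with compound. Second, a 15 min room-temperature incubation followed. Third, further NADPH and then DTNB were added to start the reaction. Finally, TNB absorbance was monitored kinetically.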
# Tb PYK inh: blocks Trypanosoma brucei pyruvate kinase. 410,000 compounds, 0.12% hits. TbPYK enzyme, Kinase-Glo Plus ATP luminescence, 45 min. Potency, µM (series often up to 76.8 µM), for the others: at the top dose activity, negative = inhibition, actives largely listed as inhibitors. Q57TT1; further: nearly all actives have a fitted effect of over 50% in size
#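 Glycolytic pyruvate kinase of T. brucei was incubated with substrate, test compound and 130 uM ADP for 45 minutes at room temperature. Luminescent Kinase-Glo Plus signal was measured after 10 minutes.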
# LmPK inh: LmPK (Leishmania mexicana) enzyme inhibition; Q27686; purified LmPK, Kinase-Glo ATP luminescence, 1 h; Potency, µM (top dose mostly 57.5 µM), for inactives: top-dose activity change, negative = inhibition, actives largely listed as inhibitors; 290,000 compounds, 0.37% hits
# Target sequence (Q27686 whole entry, looked up): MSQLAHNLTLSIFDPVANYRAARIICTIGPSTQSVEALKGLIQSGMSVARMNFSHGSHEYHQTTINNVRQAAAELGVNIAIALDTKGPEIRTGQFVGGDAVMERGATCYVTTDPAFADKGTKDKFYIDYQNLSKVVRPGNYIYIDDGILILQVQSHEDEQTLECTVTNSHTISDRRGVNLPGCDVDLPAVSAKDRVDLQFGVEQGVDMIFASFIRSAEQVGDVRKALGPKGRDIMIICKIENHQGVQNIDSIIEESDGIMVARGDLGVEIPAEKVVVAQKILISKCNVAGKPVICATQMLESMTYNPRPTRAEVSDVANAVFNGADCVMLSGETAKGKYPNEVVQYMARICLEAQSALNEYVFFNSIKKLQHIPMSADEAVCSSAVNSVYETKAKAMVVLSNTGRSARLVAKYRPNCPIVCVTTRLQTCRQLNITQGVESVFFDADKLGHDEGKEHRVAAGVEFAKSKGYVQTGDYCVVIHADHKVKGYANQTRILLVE
#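 Kinase-Glo luminescence read after 1 h RT reaction of 0.1 nM LmPK with 0.5 mM PEP and 0.1 mM ADP. Activity scaled between uninhibited and enzyme-free controls.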
# RE007 growth inh: less growth of the S. pombe RE007 Vpr strain | S. pombe RE007 Vpr strain, BacTiter-Glo ATP luminescence, 24 h | Potency, µM (doses to about 92.2 µM), without a hit: top-dose activity change, negative = less growth, most hits filed as inhibitors | 360,000 compounds, 0.21% hits | AID 651644; active means well fitted falling curve with a large enough effect; inconclusive means small, poorly fitted or top-dose-only effect; inactive means no such curve, though single readings can be large or run the other way; further: nearly all actives have a fitted effect of over 50% in size
#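 Fission yeast strain RE007, carrying one chromosomally integrated HIV-1 vpr copy, was seeded at OD 0.01 in PMG+AL medium with 23 nL pinned compound. After 24 h at 30 °C and 99% humidity, viability was read by BacTiter-Glo luminescence.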
# AMA1-RON2 inh: disrupts binding of P. falciparum AMA1 to RON2; AlphaScreen AMA1-biotinylated RON2 peptide binding; Potency, µM (doses to about 58.2 µM), inactives show top-dose activity change, negative = inhibition, usual class: inhibitors; 360,000 compounds, 0.2% hits;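 further: 0% = vehicle wells and -100% = peptide control; nearly all actives have a fitted effect of over 45% in size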
#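 AMA1 (3D7) with his tag at 25 nM final met compounds first, then biotinylated RON2 peptide at 25 nM; detection used donor plus acceptor beads, 10 µg/mL apiece, read by AlphaScreen after 30 min at room temperature.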
# * = called active by the depositor; ? = inconclusive; / = not tested or not shown; [ ] = another dose, or the depositor's remark. Compounds with a hit are over-represented: about 3.2% of the library has one in this group of screens. Unless noted, the call rests on the fitted dose curve; in most records, active means well fitted curve in the direction sought with a large enough effect; inconclusive means small, poorly fitted or top-dose-only effect, or another doubt; inactive means no such curve, though single readings can be large; an effect the other way counts as inactive or inconclusive. Unless noted, on the % scale 0 is the no-effect control and ±100 the full control effect; potency means the concentration at half of the fitted maximal effect.
SMILES,Sm TGR inh,Tb PYK inh,LmPK inh,RE007 growth inh,AMA1-RON2 inh
CN(CC(=O)N1CCOCC1)Cc1c(Cl)cccc1NC(=O)c1ccccc1,/,-4.8%,/,/,/
CN(C)c1ccc(CNC(=O)c2cccc(NC(=O)N3CCSc4ncccc43)c2)cc1,-1.0%,7.9%,/,/,/
C=CCc1ccc(OCC(O)CN2CCN(c3ccccc3OC)CC2)c(OC)c1 (stereo not drawn),0.0%,2.7%,-0.6%,-1.9%,-8.3%
O=C(/C=C/c1ccc2ccccc2n1)c1cc(Br)ccc1O,31.6µM*,3.7%,-0.4%,3.2%,-2.5%
COc1ccc(-c2ccc(NC(=O)c3ccco3)cc2)nn1,50.1µM*,?,/,?,-8.1%
COc1ccccc1C(=O)n1nc(-c2ccco2)nc1SC,14.1µM*,-3.7%,-1.8%,10.2%,-4.8%
Cc1cccc(N(C)S(=O)(=O)c2nnc(NC(=O)C3CCCCC3)s2)c1,1.8%,-4.9%,/,/,/
Nc1ccc2c(c1)Cc1cc(N)c(Br)cc1-2,/,-11.9%,/,-25.6%,?
CCOC(=O)C1CCCN(C(=O)CCCn2nnnc2CN2CCOCC2)C1 (stereo not drawn),39.8µM*,2.4%,-5.4%,15.6%,4.9%
COC(=O)CCCC1=CC2=C(c3ccccc3)C(=O)C(C)(OC(=O)C3CCCC3)C(=O)C2=CN1CC(C)C (stereo not drawn),-2.7%,-4.3%,-4.3%[11.5 µM],?,4.0%
CCN1CCOC(CC(=O)Nc2ccc([N+](=O)[O-])cc2)C1=O (stereo not drawn),20µM*,1.0%,-2.8%,44.7µM*,-14.6%
COc1cc(/C=C(\C#N)C(=O)Nc2cccc3ncccc23)ccc1O,/,/,0.5%,/,/
Cc1ccc(C(=O)N[C@@H](C)CN2C3=NC[C@H](C)N3C[C@H]2Cc2ccc(O)cc2)cc1Br,50.1µM*,/,2.0%,/,/
Fc1ccc(C2=CC(c3ccco3)n3ncnc3N2)cc1 (stereo not drawn),?,-11.8%,0.9%,-16.4%,6.6%
CCCc1cc(-c2n[nH]c(=S)n2C(C)c2ccccc2)cs1 (stereo not drawn),-1.5%,-41.0%,22.4µM*,4.1%,57.7%
O=C(CC1C(=O)NCCN1Cc1ccccc1C(F)(F)F)NC1CCCCCC1 (stereo not drawn),25.1µM*,-3.7%,8.9%,7.9%,21.5%
CCOc1ccc(N=c2cc(-c3ccc(OC)cc3)oc3ccccc23)cc1,-9.2%,3.8%,1.4%,-22.4%,14.1µM*
O=C(NCCSCc1ccccc1)C1CCN(S(=O)(=O)Cc2ccccc2)CC1,0.1%,2.1%,/,/,/
O=C(NCc1ccc(F)cc1)C(=O)NCC(c1cccs1)S(=O)(=O)c1cccs1 (stereo not drawn),25.1µM*,0.2%,/,/,/
CN(C)/N=C/c1ccc(Sc2ccc([N+](=O)[O-])cc2[N+](=O)[O-])o1,28.2µM*,-4.3%,-6.9%,-16.1%,-6.1%
Cc1ccc(NC(=O)Cn2cnc3sc(C(=O)O)c(C)c3c2=O)cc1Cl,-3.5%,1.7%,/,/,/
Brc1ccccc1OCCCN1CCCCCC1,-2.3%,20.3%,3.4%,-10.2%,-10.1%
COCCCNC(=O)Cn1c(=O)n(-c2ccc(C)c(C)c2)c(=O)c2c3c(sc21)CCCCC3,89.1µM*,-3.3%,/,/,/
CCOc1ccc(C(=O)Nc2ccc3nn(-c4ccc(OC)c(Cl)c4)nc3c2)cc1,5.2%,-5.6%,/,/,/
O=C(Cn1c(=O)oc2cc(S(=O)(=O)NC3CCCC3)ccc21)Nc1ccc(F)c(F)c1,1.4%,2.3%,/,/,/
COc1ccc(S(=O)(=O)NNC(=O)c2ccc(-n3c(C)ccc3C)cc2)cc1,10µM*,3.5%,4.9%,4.0%,-0.4%
COCC(=O)Nc1cccc(Br)c1,-5.6%,-2.7%,-0.5%,-8.0%,1.0%
COc1ccccc1NC(=O)CSc1oc(-c2ccccc2)nc1S(=O)(=O)c1ccc(C)cc1,0.5%,1.3%,/,/,/
COC(=O)CN1C(=O)C(C)(C)c2cc(S(=O)(=O)Nc3ccc(C(C)C)cc3)ccc21,10.5%,-0.9%,/,/,/
COc1cc(NC(=O)N2CCC(CN3CCOCC3)CC2)cc(OC)c1OC,4.1%,2.2%,/,/,/
